PME-1 primary: blocks human protein phosphatase methylesterase 1. 320,000 tested, 0.53% active. AID 2130. recombinant PME-1, FP-Rh probe fluorescence polarization. inhibition, % at 5.9 µM;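 active = inhibition above the campaign mean of all compounds plus 3 SD, cut at about 26% in these data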;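 note: competitive labeling of PME-1 active site by serine hydrolase directed probe; 0% = PME-1 with DMSO and 100% = wells lacking PME-1 enzyme; inhibitors block probe labeling so polarization falls and inhibition rises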
PAFAH1B3 FP inh: PAFAH1B3 (human) inhibition; inhibition, % at 3.39 µM; recombinant PAFAH1B3, FP-rhodamine probe, fluorescence polarization; 340,000 tested, 0.28% active;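 active = inhibition above the screen-wide average of all tested compounds plus 3 SD, cut at about 25% in these data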;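 note: 0% = enzyme with DMSO only and 100% = wells lacking PAFAH1B3 protein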
Target sequence (Q15102 whole entry, looked up): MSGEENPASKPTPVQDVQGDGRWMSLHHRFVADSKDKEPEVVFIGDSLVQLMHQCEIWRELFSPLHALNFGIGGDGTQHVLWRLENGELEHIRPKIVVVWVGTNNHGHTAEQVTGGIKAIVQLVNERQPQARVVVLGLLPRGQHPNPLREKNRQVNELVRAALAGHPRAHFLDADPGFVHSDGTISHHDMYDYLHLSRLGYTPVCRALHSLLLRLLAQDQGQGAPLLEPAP
pPAFAH FP inh: inhibitors of human plasma PAF acetylhydrolase (pPAFAH) | recombinant pPAFAH, FP-rhodamine probe fluorescence polarization | Q13093 | inhibition, % at 3.39 µM | 330,000 tested, 1.5% active;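 active = inhibition above the mean inhibition across the screen plus 3 SD, cut at about 25% in these data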;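 note: inhibitors block binding of the rhodamine activity-based probe so polarization drops; 0% = enzyme with DMSO and 100% = wells lacking pPAFAH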
PAFAH2 inh: PAFAH2 (human) inhibition; Q99487; inhibition, % at 3.39 µM; AID 492956; 340,000 tested, 0.99% active; recombinant PAFAH2, FP-rhodamine activity probe, fluorescence polarization;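 active = inhibition above the mean over all tested compounds plus 3 SD, cut at about 30% in these data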;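 note: inhibitors block probe labeling of enzyme so polarization drops; 0% = enzyme with DMSO and 100% = wells lacking PAFAH2 protein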
PAFAH1B2 inh: blocks human PAF acetylhydrolase 1b catalytic subunit 2; recombinant PAFAH1B2, FP-rhodamine activity probe, fluorescence polarization; inhibition, % at 3.39 µM; 340,000 tested, 1.2% active; AID 492953;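 active = inhibition above the mean of all tested compounds plus 3 SD, cut at about 24% in these data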;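 note: 0% = enzyme with DMSO and 100% = wells lacking PAFAH1B2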
Target sequence (P68402 whole entry, looked up): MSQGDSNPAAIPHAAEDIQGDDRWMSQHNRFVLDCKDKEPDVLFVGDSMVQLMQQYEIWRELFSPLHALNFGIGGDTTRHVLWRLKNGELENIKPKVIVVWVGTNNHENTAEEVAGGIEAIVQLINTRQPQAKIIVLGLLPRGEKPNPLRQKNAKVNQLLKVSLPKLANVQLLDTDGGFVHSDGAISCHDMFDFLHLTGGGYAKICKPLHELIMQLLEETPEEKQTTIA
Fam108B inh: Fam108B inhibition, counter-screen for RBBP9 inhibitors; recombinant Fam108B, FP-Rh probe fluorescence polarization; inhibition, % at 9.51 µM; 300,000 tested, 0.33% active; AID 1947;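 active = inhibition above the screen mean inhibition plus 3 SD, computed separately per campaign, cut at about 18% in these data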;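 note: inhibitors lower polarization as less probe binds the enzyme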
The depositor's hits bear a star; . = no result shown. This is a sample that favours compounds with a hit; in the whole collection about 2.9% have one here.

SMILES | PME-1 primary | PAFAH1B3 FP inh | pPAFAH FP inh | PAFAH2 inh | PAFAH1B2 inh | Fam108B inh
N#CCC(=O)Nc1ccc(C(=O)OCc2ccccc2Oc2ccccc2)cc1 | 38* | -17 | 2 | -36 | -5 | 3
O=C(N/N=C/c1ccc(Br)s1)c1ccc([N+](=O)[O-])cc1 | -3 | -4 | -2 | -16 | -2 | -16
O=C(c1ccco1)[C@@H]1[C@@H]2C(=O)N(c3ccccc3)C(=O)[C@@H]2C2c3ccccc3C=CN21 (stereo partly drawn) | 3 | 15 | 9 | 20 | 2 | 7
Cc1cc2ncn(S(=O)(=O)N3CCCCC3)c2cc1C | 2 | 1 | 6 | -8 | 25* | 3
CC1(C)C2CCC(C2)C1(C)NC(=O)CN1CCOCC1 (stereo not drawn) | 3 | 2 | 2 | -2 | 10 | 0
COCC1=C(C(=O)OC)C(c2ccco2)n2ncnc2N1 (stereo not drawn) | 0 | . | -9 | . | . | -1
O=C(CSc1nc2ccccc2o1)c1cc2ccccc2oc1=O | -3 | 7 | 26* | -3 | 4 | 5
CSc1ccc(S(=O)(=O)NCCSC(C)(C)C)cc1 | -5 | -3 | 28* | 14 | 8 | 2
Cc1ccc(S(=O)(=O)CCC(=O)OCC(=O)NNC(=O)c2ccc([N+](=O)[O-])cc2)cc1 | 1 | -2 | 4 | -3 | -1 | .
CC(C)c1ccc2c(c1)C1(NN=C(c3ccccc3)S1)C(=O)N2 (stereo not drawn) | 33* | 12 | 6 | 6 | 8 | 7
Cc1c(N/N=C(\C#N)C(=O)c2ccc(Cl)cc2)c(=O)n(-c2ccccc2)n1C | 4 | 7 | 4 | -1 | 4 | -2
O=C(COc1c(Br)cc(Br)c2cccnc12)Nc1ccccc1F | 1 | 11 | 30* | 4 | 2 | -8
COc1ccc(-n2c(C)c3c(OC)cccc(=O)c3c2C)cc1 | 13 | 3 | 21 | 13 | 5 | 1
Clc1ccc(N2CCN(/N=C/c3cccnc3)CC2)cc1 | 4 | 0 | 6 | 2 | 28* | 1
O=C(COC(=O)CCNS(=O)(=O)c1ccccc1F)Nc1nnc(-c2ccccc2)o1 | 1 | 11 | 33* | 10 | 1 | 0
Nc1cccc(C2=Nc3cccc4cccc(c34)N2)c1 | 24 | 33* | -3 | -13 | 25* | 16
O=C1CN(C(=O)c2ccccc2F)C(c2ccccc2)c2cc(F)ccc2N1 (stereo not drawn) | 30* | 8 | 4 | 0 | 6 | 1
O=[N+]([O-])c1cc(-c2csc(NCCc3nc4cc(Cl)c(Cl)cc4n3CCCO)n2)ccc1Cl | 11 | 16 | 31* | -3 | 18 | 7
CCCCOC(=O)c1ccc(NC(=O)Nc2ccc(OC)c(OC)c2)cc1 | 40* | 15 | 22 | -24 | 2 | 14
CC(C)CC1NC(=O)c2ccccc2-n2c1nc1ccc(F)cc1c2=O (stereo not drawn) | -2 | . | -2 | . | . | .
O=C(NCCc1ccc(Cl)cc1)C(=O)c1c[nH]c2ccccc12 | -7 | -7 | 9 | -14 | 28* | -1
O=C1NC(=S)SC1=C1CCCCCC1 | 6 | 1 | 4 | 6 | 21 | 0
CN(Cc1ccccc1)S(=O)(=O)c1ccc(Cl)c(C(=O)N2CCC(C(N)=O)CC2)c1 | . | 10 | 0 | -4 | -1 | .
CC(=O)c1sc(NC(=O)CCS(=O)(=O)c2ccc(Cl)cc2)nc1C | -5 | 9 | -3 | -8 | 6 | -4
Cc1ccc(N(C(=O)Cc2c[nH]c3ccccc23)C(C(=O)NC2CCCCC2)c2ccco2)cc1 (stereo not drawn) | 2 | 6 | 2 | 5 | 2 | 4
N#C/C(=C\c1ccc(OCc2ccc(Br)cc2)cc1)C(=O)Nc1cccc(C(=O)O)c1 | -3 | -7 | 2 | -31 | 24* | -11
CN(C(=O)c1ccc(NC(=O)Cc2ccc(NC(=O)C3CCN(C(=O)C4CCCCC4)CC3)cc2)cc1)C1CC1 | 1 | -2 | 4 | -2 | 2 | .
Cc1cc(Cl)ccc1OCCCC(=O)NNC(=O)c1ccccc1O | -2 | 15 | 29* | 2 | 13 | -1
CN(C)CCCNC(=S)/N=c1\sccn1Cc1ccccc1Cl | 2 | 5 | -2 | -25 | 3 | -4

From PubChem
